# The whole screen tested about 5,500 compounds, of which about 2,000 (36%) were called active. Another 18% or so got no clear call; they are omitted. The list shows a part of the results. Values without a mark were called inactive. Cut-off read from the data, not from the text of the source: active = normalized growth mostly below about 0.91 (no sharp cut-off); inconclusive = no clear call, values can overlap the other calls; inactive = mostly above about 0.92.
# Experiment: chemical genetic growth profiling, strain panel (AID 1159580);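 note: tested at 20 µM; growth read once vehicle control cultures reached saturation at 30 °C; 1 = growth at the plate median or of vehicle wells; lower values mean less growth of the strain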
# Conditions: S. cerevisiae deletion strains, growth OD
smiles,measurement,setting,value
Clc1ccc(-c2noc(CSC3=NCCN3)n2)cc1,normalized growth,"locus YAR019C, strain CDC15, stronger effect = lower value",0.987
same,normalized growth,"locus YBL105C, strain PKC1, stronger effect = lower value",0.987
same,normalized growth,"locus YBR135W, strain CKS1, stronger effect = lower value",0.98
same,normalized growth,"locus YBR136W, strain MEC1, stronger effect = lower value",0.981
same,normalized growth,"locus YBR160W, strain CDC28, stronger effect = lower value",0.984
same,normalized growth,"locus YDL017W, strain CDC7, stronger effect = lower value",0.986
same,normalized growth,"locus YDL028C, strain MPS1, stronger effect = lower value",0.979
same,normalized growth,"locus YDL101C, strain DUN1, stronger effect = lower value",0.989
same,normalized growth,"locus YDL108W, strain KIN28, stronger effect = lower value",0.979
same,normalized growth,"locus YDL132W, strain cdc53, stronger effect = lower value",0.98
same,normalized growth,"locus YDL214C, strain PRR2, stronger effect = lower value",0.923
same,normalized growth,"locus YDR052C, strain DBF4, stronger effect = lower value",0.981
same,normalized growth,"locus YDR054C, strain cdc34, stronger effect = lower value",0.96
same,normalized growth,"locus YDR226W, strain ADK1, stronger effect = lower value",0.975
same,normalized growth,"locus YDR477W, strain SNF1, stronger effect = lower value",0.938
same,normalized growth,"locus YER123W, strain YCK3, stronger effect = lower value",0.904
same,normalized growth,"locus YER133W, strain GLC7, stronger effect = lower value",0.935
same,normalized growth,"locus YFL009W, strain cdc4, stronger effect = lower value",0.978
same,normalized growth,"locus YFL029C, strain CAK1, stronger effect = lower value",0.987
same,normalized growth,"locus YFR003C, strain YPI1, stronger effect = lower value",0.974
same,normalized growth,"locus YFR019W, strain FAB1, stronger effect = lower value",0.948
same,normalized growth,"locus YFR028C, strain CDC14, stronger effect = lower value",0.971
same,normalized growth,"locus YGR040W, strain KSS1, stronger effect = lower value",0.926
same,normalized growth,"locus YGR052W, strain FMP48, stronger effect = lower value",0.964
same,normalized growth,"locus YGR092W, strain DBF2, stronger effect = lower value",0.955
same,normalized growth,"locus YHR030C, strain SLT2, stronger effect = lower value",0.93
same,normalized growth,"locus YHR079C, strain IRE1, stronger effect = lower value",0.968
same,normalized growth,"locus YHR082C, strain KSP1, stronger effect = lower value",1.02
same,normalized growth,"locus YHR205W, strain SCH9, stronger effect = lower value",0.962
same,normalized growth,"locus YIL147C, strain SLN1, stronger effect = lower value",0.969
same,normalized growth,"locus YJL095W, strain BCK1, stronger effect = lower value",0.949
same,normalized growth,"locus YJL128C, strain PBS2, stronger effect = lower value",0.912
same,normalized growth,"locus YJL157C, strain FAR1, stronger effect = lower value",0.925
same,normalized growth,"locus YJR016C, strain ILV3, stronger effect = lower value",0.974
same,normalized growth,"locus YJR066W, strain TOR1 (second series), stronger effect = lower value",0.912
same,normalized growth,"locus YJR066W, strain TOR1, stronger effect = lower value",1.08
same,normalized growth,"locus YKL048C, strain ELM1, stronger effect = lower value",0.96
same,normalized growth,"locus YKL067W, strain YNK1, stronger effect = lower value",0.933
same,normalized growth,"locus YKL101W, strain HSL1, stronger effect = lower value",0.939
same,normalized growth,"locus YKL193C, strain SDS22, stronger effect = lower value",0.976
same,normalized growth,"locus YKL203C, strain TOR2, stronger effect = lower value",1.01
same,normalized growth,"locus YLR113W, strain HOG1, stronger effect = lower value",0.839 (active)
same,normalized growth,"locus YLR133W, strain CKI1, stronger effect = lower value",0.959
same,normalized growth,"locus YLR403W, strain SFP1, stronger effect = lower value",0.982
same,normalized growth,"locus YML070W, strain DAK1, stronger effect = lower value",0.912
same,normalized growth,"locus YMR001C, strain CDC5, stronger effect = lower value",0.987
same,normalized growth,"locus YMR205C, strain PFK2 (second series), stronger effect = lower value",0.938
same,normalized growth,"locus YMR277W, strain FCP1, stronger effect = lower value",0.975
same,normalized growth,"locus YNL006W, strain LST8, stronger effect = lower value",0.985
same,normalized growth,"locus YNL020C, strain ARK1, stronger effect = lower value",0.962
same,normalized growth,"locus YNL161W, strain CBK1, stronger effect = lower value",0.965
same,normalized growth,"locus YNL183C, strain NPR1, stronger effect = lower value",1.05
same,normalized growth,"locus YNL207W, strain RIO2, stronger effect = lower value",0.988
same,normalized growth,"locus YNL222W, strain SSU72, stronger effect = lower value",0.981
same,normalized growth,"locus YNL307C, strain MCK1 (second series), stronger effect = lower value",0.946
same,normalized growth,"locus YOL078W, strain AVO1, stronger effect = lower value",0.974
same,normalized growth,"locus YOL136C, strain PFK27, stronger effect = lower value",0.941
same,normalized growth,"locus YOR061W, strain CKA2, stronger effect = lower value",0.938
same,normalized growth,"locus YOR119C, strain RIO1, stronger effect = lower value",1
same,normalized growth,"locus YOR231W, strain MKK1, stronger effect = lower value",0.965
same,normalized growth,"locus YOR329C, strain SCD5, stronger effect = lower value",0.981
same,normalized growth,"locus YPL031C, strain PHO85, stronger effect = lower value",0.924
same,normalized growth,"locus YPL153C, strain RAD53, stronger effect = lower value",0.92
same,normalized growth,"locus YPL204W, strain HRR25, stronger effect = lower value",0.903
same,normalized growth,"locus YPL209C, strain IPL1, stronger effect = lower value",0.986
same,normalized growth,"locus YPL256C, strain CLN2, stronger effect = lower value",0.945
same,normalized growth,"locus YPR025C, strain CCL1, stronger effect = lower value",0.986
same,normalized growth,"locus YPR106W, strain ISR1, stronger effect = lower value",0.975
same,normalized growth,"locus YPR111W, strain DBF20, stronger effect = lower value",0.97
same,normalized growth,"strain NNK1, stronger effect = lower value",0.977
same,normalized growth,"strain TSCII, stronger effect = lower value",0.986
